In the supplement of paper PMC8728848:
Only a selection was taken, and the strongest signals are over-represented in it overall.

Legend:
Assay in all cases: glycan array binding signal (z-score within array); higher = stronger binding
Conditions in all cases: glycan notation: IUPAC condensed, linker removed
[1] = biological target: Fuc(a1-2)Gal(b1-3)[Fuc(a1-4)]GlcNAc(b1-2)Man(a1-3)[Fuc(a1-2)Gal(b1-3)[Fuc(a1-4)]GlcNAc(b1-2)Man(a1-6)]Man(b1-4)GlcNAc(b1-4)[Fuc(a1-6)]GlcNAc(b1-4)[Fuc(a1-6)]GlcNAc
How it was run: (§1)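 The Consortium for Functional Glycomics database supplied 3228 glycan arrays, of which those lacking an available protein sequence were dropped. The binding signal, a within-array Z-score, was averaged across arrays of the same protein sequence and across linkers. Negative scores can be read as non-binding.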

[2] = biological target: Fuc(a1-2)Gal(b1-4)GlcNAc(b1-3)Gal(b1-4)GlcNAc
How it was run: as §1

[3] = biological target: Fuc(a1-2)Gal(b1-4)GlcNAc(b1-3)GalNAc
How it was run: as §1

[4] = biological target: Fuc(a1-2)[Gal(a1-3)]Gal(b1-3)GlcNAc(b1-2)Man(a1-3)[Fuc(a1-2)[Gal(a1-3)]Gal(b1-3)GlcNAc(b1-2)Man(a1-6)]Man(b1-4)GlcNAc(b1-4)GlcNAc
How it was run: as §1

[5] = biological target: Fuc(a1-2)[Gal(a1-3)]Gal(b1-4)Glc
How it was run: as §1

[6] = biological target: Fuc(a1-2)[Gal(a1-3)]Gal(b1-4)GlcNAc(b1-6)GalNAc
How it was run: as §1

[7] = biological target: Fuc(a1-2)[Gal(a1-3)]Gal(b1-4)[Fuc(a1-3)]Glc
How it was run: as §1

[8] = biological target: Fuc(a1-2)[GalNAc(a1-3)]Gal(b1-3)GalNAc(a1-3)[Fuc(a1-2)]Gal(b1-4)GlcNAc
How it was run: as §1

[9] = biological target: Fuc(a1-3)[Gal3S(b1-4)]GlcNAc
How it was run: as §1

[10] = biological target: Fuc(a1-3)[Gal3S(b1-4)]GlcNAc6S
How it was run: as §1

Fuc(a1-4)GlcNAc = biological target: Fuc(a1-4)GlcNAc
How it was run: as §1

[11] = biological target: Gal(a1-3)Gal(b1-4)[Fuc(a1-3)]GlcNAc(b1-2)Man(a1-3)[Gal(a1-3)Gal(b1-4)[Fuc(a1-3)]GlcNAc(b1-2)Man(a1-6)]Man(b1-4)GlcNAc(b1-4)GlcNAc
How it was run: as §1

[12] = biological target: Gal(a1-3)[Gal(a1-4)]Gal(b1-4)GlcNAc
How it was run: as §1

[13] = biological target: Gal(b1-3)GalNAc(a1-3)[Fuc(a1-2)]Gal(b1-4)Glc
How it was run: as §1

[14] = biological target: Gal(b1-3)GalNAc(b1-4)Gal(b1-4)Glc
How it was run: as §1

[15] = biological target: Gal(b1-3)GlcNAc(b1-3)Gal(b1-4)GlcNAc(b1-2)[Gal(b1-3)GlcNAc(b1-3)Gal(b1-4)GlcNAc(b1-6)]Man(a1-6)[Gal(b1-3)GlcNAc(b1-3)Gal(b1-4)GlcNAc(b1-2)Man(a1-3)]Man(b1-4)GlcNAc(b1-4)[Fuc(a1-6)]GlcNAc
How it was run: as §1

[16] = biological target: Gal(b1-3)GlcNAc(b1-6)[Gal(b1-3)]GalNAc
How it was run: as §1

[17] = biological target: Gal(b1-4)GlcNAc(b1-2)Man(a1-3)[GlcNAc(b1-2)Man(a1-6)]Man(b1-4)GlcNAc(b1-4)GlcNAc
How it was run: as §1

[18] = biological target: Gal(b1-4)GlcNAc(b1-2)Man(a1-6)[GlcNAc(b1-2)Man(a1-3)]Man(b1-4)GlcNAc(b1-4)GlcNAc
How it was run: as §1

[19] = biological target: Gal(b1-4)GlcNAc(b1-2)[Gal(b1-4)GlcNAc(b1-6)]Man(a1-6)[GlcNAc(b1-4)][Gal(b1-4)GlcNAc(b1-2)[Gal(b1-4)GlcNAc(b1-4)]Man(a1-3)]Man(b1-4)GlcNAc(b1-4)[Fuc(a1-6)]GlcNAc
How it was run: as §1

[20] = biological target: Gal(b1-4)GlcNAc(b1-3)Gal(b1-3)GalNAc
How it was run: as §1

[21] = biological target: Gal(b1-4)GlcNAc(b1-3)Gal(b1-4)GlcNAc(b1-2)[Gal(b1-4)GlcNAc(b1-3)Gal(b1-4)GlcNAc(b1-6)]Man(a1-6)[Gal(b1-4)GlcNAc(b1-3)Gal(b1-4)GlcNAc(b1-2)Man(a1-3)]Man(b1-4)GlcNAc(b1-4)GlcNAc
How it was run: as §1

[22] = biological target: Gal(b1-4)GlcNAc(b1-3)Gal(b1-4)GlcNAc(b1-3)Gal(b1-4)GlcNAc(b1-3)Gal(b1-4)GlcNAc(b1-2)Man(a1-3)[Gal(b1-4)GlcNAc(b1-3)Gal(b1-4)GlcNAc(b1-3)Gal(b1-4)GlcNAc(b1-3)Gal(b1-4)GlcNAc(b1-2)Man(a1-6)]Man(b1-4)GlcNAc(b1-4)GlcNAc
How it was run: as §1

[23] = biological target: Gal(b1-4)GlcNAc(b1-3)Gal(b1-4)GlcNAc(b1-3)Gal(b1-4)GlcNAc(b1-3)Gal(b1-4)GlcNAc(b1-3)Gal(b1-4)GlcNAc(b1-2)Man(a1-3)[Gal(b1-4)GlcNAc(b1-3)Gal(b1-4)GlcNAc(b1-3)Gal(b1-4)GlcNAc(b1-3)Gal(b1-4)GlcNAc(b1-3)Gal(b1-4)GlcNAc(b1-2)Man(a1-6)]Man(b1-4)GlcNAc(b1-4)GlcNAc
How it was run: as §1

Gal6S(b1-3)GlcNAc6S = biological target: Gal6S(b1-3)GlcNAc6S
How it was run: as §1

[24] = biological target: GalNAc(b1-4)GlcNAc(b1-3)GalNAc(b1-4)GlcNAc
How it was run: as §1

GalNAc3S(b1-4)GlcNAc3S = biological target: GalNAc3S(b1-4)GlcNAc3S
How it was run: as §1

B1: PX9896A-bth-573-26-573 (Bacteroides thetaiotaomicron) (protein)
chain: ETNNLKTKEDMYKYFGTSKSMLTHVYSYMPQGYQLFATSGGIFTEDRYSMRDCASDDGEFGAYADNIQNTNNGNWSPIKTYDDSWTLYRGIRAANSFIAEIAQVDFTRYEHDGQYTNWMKQLKYFPYEARVLRAHYFFELARRYGDIAMPLEVLTEEEANTIGKTPFSEVISFIVSECDDAANNLPDSYVNEPGAEIGRVTKGFAMAVKSKALLYAASKLHNPSMDTELWKKSAKAAIDIINTGLYSLDPQESANNLDSKEVVLMRINGDDSDFEMFNLPLRMTAGTRTSSLIPYSNYPSQNLVDAFETVNGYKVTLENTGWVCEDPAFDPQSPYENRDKRFYRAILANGMSFKDYTIETFKGGADDGIVSQGGSPTGYFLRKYIQEATSFEPGKEAVSKHHWVIYRYAETLLTYAESMVNAFNDVNYTDETYKYSALWAINEVRKNADMPLIPSMGKDEFMERLYNEWRVEFAFEDHRFWDVRRWKIADTTQRELYGVKIEKQADGTFNFYKNLYETRNWRDCMYLYPIPQSELYKNTNLNPQNTGW
glycan array binding signal (z-score) [1]: 0.845
glycan array binding signal (z-score) [2]: -0.815
glycan array binding signal (z-score) [3]: 0.126
glycan array binding signal (z-score) [4]: 5.75
glycan array binding signal (z-score) [5]: -0.838
glycan array binding signal (z-score) [6]: -0.304
glycan array binding signal (z-score) [7]: -1.01
glycan array binding signal (z-score) [8]: 0.607
glycan array binding signal (z-score) [9]: -0.437
glycan array binding signal (z-score) [10]: 8.17
glycan array binding signal (z-score) (Fuc(a1-4)GlcNAc): 0.243
glycan array binding signal (z-score) [11]: 2.9
glycan array binding signal (z-score) [12]: 3.79
glycan array binding signal (z-score) [13]: -0.889
glycan array binding signal (z-score) [14]: -0.458
glycan array binding signal (z-score) [15]: 3.52
glycan array binding signal (z-score) [16]: 0.949
glycan array binding signal (z-score) [17]: 3.74
glycan array binding signal (z-score) [18]: 4.65
glycan array binding signal (z-score) [19]: 0.323
glycan array binding signal (z-score) [20]: -0.185
glycan array binding signal (z-score) [21]: 5.18
glycan array binding signal (z-score) [22]: 0.219
glycan array binding signal (z-score) [23]: 0.845
glycan array binding signal (z-score) (Gal6S(b1-3)GlcNAc6S): 3.99
glycan array binding signal (z-score) [24]: -0.28
glycan array binding signal (z-score) (GalNAc3S(b1-4)GlcNAc3S): -0.744
